Experiment: enhancers of NK cell killing of ovarian tumor cells, primary screen, imaging, OVCAR3, primary NK cells, calcein-AM imaging (AID 1508625);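 also: compound given to NK cells 16 h before adding targets at 1.5 to 1 ratio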
Details: OVCAR3 lysis by primary NK cells, at 5 µM; z-score: measured here: robust Z-score, single-point normalisation

Row | Compound | corrected activity, negative = more killing [%] | z-score
1 | O=C1C(=Cc2cccc([N+](=O)[O-])c2)Sc2ccccc21 | -3.79 | -1.61
2 | Cc1[nH]c2ccccc2c(=O)c1CN(C)Cc1ccccc1 | 0.566 | 0.175
3 | Cc1oc(-c2cccc(Br)c2)nc1CN1CCC(C(=O)NCc2ccc(Cl)cc2)CC1 | -6.33 | -1.71
4 | CCOC(=O)c1ccc(CN(Cc2ccc(F)cc2)S(=O)(=O)c2cccc(Cl)c2)cc1 | -6.34 | -1.71
5 | Cc1ccc(NC(=O)Cc2[nH]c3ccccc3c2Sc2ccccc2)cc1 | -1.55 | -0.584
6 | Cc1cc(NC(=O)CSc2nc3ccc(Br)cc3c3nc4ccccc4n23)no1 | -5.14 | -1.36
7 | O=C1c2ccccc2C(=O)N1C1C(=O)N(c2cccc(C(F)(F)F)c2)C1c1ccc(F)cc1 (centres undefined) | -1.28 | -0.397
8 | CCOc1ccc(-n2c(SCc3ccccc3Cl)nc3c(c2=O)SCC3)cc1 | -3.11 | -0.774
9 | O=C(NN=Cc1ccncc1)c1n[nH]c2c1CCC2 | -1.79 | -0.783
10 | CC(C)Oc1ccc(CNC2CCOC(C)(C)C2)cc1 (centres undefined) | -3.04 | -1.2
11 | COc1ccccc1CNC(=O)CCS(=O)(=O)Cc1ccccc1C | -4.37 | -1.18
12 | CCC(=O)NC(Nc1ccccc1Cl)(C(F)(F)F)C(F)(F)F | -0.701 | -0.276
13 | CCC(Cc1ccccc1)NS(=O)(=O)c1ccc(F)c(C(=O)Nc2ccc(C)c(F)c2)c1 (centres undefined) | -2.04 | -0.551
14 | CSCCOC(=O)C1=C(C)NC(=O)NC1c1cccc([N+](=O)[O-])c1 (centres undefined) | 0.214 | 0.0664
15 | CCOc1ccc(NS(=O)(=O)c2ccc3[nH]cc(C(=O)NCC4CCCO4)c(=O)c3c2)cc1 (centres undefined) | -2.15 | -0.527
16 | Cc1cc(Br)ccc1NC(=O)CCNC(=O)Cn1cnc2sc3c(c2c1=O)CCCC3 | -0.281 | -0.0893
17 | Cc1sc(NC(=O)C2c3ccccc3Oc3ccccc32)c(C(N)=O)c1C | -5.26 | -2.16
18 | CC(=O)Oc1ccc(-c2nc3ccc(OC(C)=O)cc3c(=O)o2)cc1 | -3.33 | -1.44
19 | CCc1ccccc1N1C(=O)C2C(c3ccc(Br)cc3)OC3(C(=O)c4ccccc4C3=O)C2C1=O (centres undefined) | 0.455 | 0.141
20 | O=C1C(=O)N(Cc2cccnc2)C(c2ccccc2)C1=C(O)c1ccc(F)cc1 (centres undefined) | -1.93 | -0.837
21 | c1ccc(OCCCc2nc(-c3ccccn3)no2)cc1 | -2.46 | -1.37

Row | Compound | corrected activity, negative = more killing [%] | z-score
22 | COc1ccc(Cn2c(=S)[nH]c3cc(C(=O)N4CCCCC4)ccc3c2=O)cc1 | -8.39 | -2.67
23 | CCOC(=O)c1ccc2c(c1)[C@@H]1C=CC[C@@H]1[C@H](c1ccccc1Br)N2 | 3.06 | 0.914
24 | O=C(Cn1cnc2sc3c(c2c1=O)CCCC3)NCCCC(=O)Nc1ccccc1F | -3.19 | -1.01
25 | CCOc1ccc(S(=O)(=O)NC(C)C)c2cccnc12 | -3.65 | -1.16
26 | O=C(O)C1C2C=CC(O2)C1C(=O)Nc1ccccc1C(F)(F)F (centres undefined) | -3.8 | -1.56
27 | CCc1ccc(NC(=O)c2ccccc2NC(=O)c2cccc(OC)c2)cc1 | 1.91 | 1.06
28 | N#CCCCSc1nnnn1-c1ccccc1 | -7.28 | -2.25
29 | COC(=O)c1ccc(COC(=O)c2cc(=O)[nH]c3ccccc23)cc1 | -1.5 | -0.835
30 | O=c1cc(-c2ccc([N+](=O)[O-])cc2)nc2c(-c3ccc(Cl)cc3)c(Cc3ccccc3)[nH]n12 | -1.76 | -0.911
31 | CC(C)(C)c1ccc(-c2nc3cc(NC(=O)Cc4ccccc4)ccc3o2)cc1 | -3 | -1.06
32 | CCCCOc1ccc(C(=O)N2CCN(C(=O)N(C)C)CC2)cc1 | -0.23 | -0.128
33 | Cn1c(SCc2c[nH]c3cc([N+](=O)[O-])ccc23)nc2sc3c(c2c1=O)CCCC3 | -1.25 | -0.47
34 | COc1ccc(NC(=O)C(N)=O)cc1 | -3.82 | -1.62
35 | CCOc1ccc(C2C(N3C(=O)c4cccc([N+](=O)[O-])c4C3=O)C(=O)N2c2cc(Cl)ccc2C)cc1 (centres undefined) | -3.8 | -1.18
36 | CC(=O)Nc1ncc(Br)cc1[N+](=O)[O-] | -1.26 | -0.391
37 | O=C(c1ccncc1)N1CCN(CC2CC=CCC2)CC1 (centres undefined) | -3.11 | -1.39
38 | Cc1ccc(C(=O)N2C(=O)C(c3ccccc3)Oc3ccccc32)cc1 (centres undefined) | -10.8 | -3.35
39 | Cc1ccc(-n2nc(C)c(C=Cc3onc(C)c3[N+](=O)[O-])c2C)cc1 | -6.18 | -1.84
40 | O=C(Nc1ccc(Br)cc1)c1ccccc1I | -1.25 | -0.444
41 | Cc1ccc2c(N)c(C#N)sc2n1 | -0.436 | -0.166
42 | CC(C(=O)NCCCN1CCOCC1)c1ccc([N+](=O)[O-])cc1 (centres undefined) | -5.52 | -3.07

— PubChem BioAssay AID1508625 (Wald Lab, School of Medicine, Case Western Reserve …, 2021)
